# An excerpt weighted towards active compounds, which were near 2.7% of everything screened.
# Nrf2 inh – blocks Nrf2 signaling. 360,000 tested, 2.1% active. Potency, µM (highest dose often 46 µM), most hits filed as inhibitors. A549 ARE-Fluc reporter, luciferase luminescence, 18-24 h; further: nearly all actives have a fitted effect of over 60% in size
#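 A549 ARE_Fluc cells (5000/well, 5% FBS OPTI-MEM) pre-incubated 2 h, then treated with compounds 18-24 h at 37C/5% CO2 in concentration-response. CellTiter-Fluor viability read first; BugLite luciferase luminescence after 15 min at room temperature gives Nrf2 activity.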
# A549 viability – kills or reduces viability of A549 cells in Nrf2 counter-screen | A549 ARE-Fluc cells, CellTiter-Fluor viability, 18-24 h | Potency, µM (doses to about 46 µM), usual class: inhibitors | 390,000 tested, 0.16% active | AID 504648
#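 A549 ARE_Fluc cells in 5% FBS OPTI-MEM were exposed to compounds in concentration-response for 18-24 h at 37 deg C. Viability was read by CellTiter-Fluor fluorescence (Ex 405/Em 525) after 30 min, before the luciferase read.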
# ALOX12 inh – blocks human arachidonate 12S-lipoxygenase. P18054. purified 12hLO, xylenol orange hydroperoxide absorbance. Potency, µM (series often up to 108 µM), most hits filed as inhibitors. 580,000 tested, 1.1% active
#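 Hydroperoxide product was detected by ferrous iron/xylenol orange as the 573 to 405 nm absorbance ratio. Arachidonic acid at 40 uM (final) was turned over for 30 min at room temperature by 150 nM human 12hLO, pH 7.0 Hepes buffer, after 15 min compound preincubation.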
# LDHA inh – blocks human lactate dehydrogenase A | P00338 | purified LDHA, NADH/diaphorase-resazurin fluorescence; stronger effect = lower value | activity change, % (values are at about 110 or 230 µM) | 480,000 tested, 0.15% active | AID 1347041; in the data active means activity change below about -30%; inconclusive means mostly about -25% to -30%
#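 Resorufin fluorescence (ex540/em590), read at 0 and 20 min after diaphorase/resazurin addition, reports the NADH left after a 5 min room-temperature reaction of 2 nM human LDH5 with 0.06 mM NADH and 0.2 mM pyruvate.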
# mIDH1 inhibitor – blocks human mutant IDH1 R132H enzyme | O75874 | IDH1-R132H enzyme, NADPH consumption, diaphorase/resazurin fluorescence | Potency, µM (highest dose often 76.6 µM), hits mostly inhibitors | 390,000 tested, 0.093% active; further: nearly all actives have a fitted effect of over 65% in size
# Target sequence (O75874 whole entry R132H, stated change not applied): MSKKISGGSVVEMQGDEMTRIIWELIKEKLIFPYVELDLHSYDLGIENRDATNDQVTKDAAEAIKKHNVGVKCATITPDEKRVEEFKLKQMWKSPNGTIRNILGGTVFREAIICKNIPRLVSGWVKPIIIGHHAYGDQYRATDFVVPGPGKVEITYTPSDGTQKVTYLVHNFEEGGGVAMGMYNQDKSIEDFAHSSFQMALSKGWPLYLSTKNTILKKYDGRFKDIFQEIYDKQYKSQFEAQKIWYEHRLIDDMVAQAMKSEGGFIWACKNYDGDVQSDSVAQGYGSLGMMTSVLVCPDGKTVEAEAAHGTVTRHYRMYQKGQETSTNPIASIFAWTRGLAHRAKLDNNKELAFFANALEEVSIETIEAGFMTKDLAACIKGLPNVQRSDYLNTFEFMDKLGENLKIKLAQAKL
#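 IDH1-R132H (0.5 ug/mL dispensed) in pH 7.5 Tris buffer was preincubated 30 min with compound, then given a substrate mix of 0.016 mM NADPH and 2 mM alpha-KG for 80 min at room temperature; remaining NADPH was read by diaphorase/resazurin fluorescence.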
# Nrf2 ARE act – Nrf2 pathway activation; AREc32 ARE-luciferase reporter (MCF7-derived line), luminescence, 24 h; Potency, µM (doses to about 46.1 µM), usual class: activators; 410,000 tested, 0.31% active; AID 624171; further: nearly all actives have a fitted effect of over 65% in size
#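 ARE activation measured as luciferase luminescence (Steady-Glo, 30 min RT) in AREc32_Fluc cells after 24 hr compound exposure at 37 deg C, 5% CO2; cells seeded overnight at 1000/well in OPTI-MEM, 5% FBS.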
# A number is an active result; - = inactive; ? = inconclusive; . = no result given; ! = not active in a repeat; [ ] = another dose, or the depositor's remark. Unless noted, the call rests on the fitted dose curve; in most records, active means well fitted curve in the direction sought with a large enough effect; inconclusive means small, poorly fitted or top-dose-only effect, or another doubt; inactive means no such curve, though single readings can be large; an effect the other way counts as inactive or inconclusive.
SMILES,Nrf2 inh,A549 viability,ALOX12 inh,LDHA inh,mIDH1 inhibitor,Nrf2 ARE act
CCOc1ccc(NC(=O)c2cnn3c2NC(c2ccccc2)=CC3c2cccc(OC)c2OC)cc1 (stereo not drawn),-,-,-,-,-,-
Cc1cccc(NC(=O)CN2C(=O)C(c3ccc(F)cc3)=NC23CCCCCC3)c1C,23µM,-,?,-,.,-
CN(CCC#N)S(=O)(=O)c1ccc(Br)cc1,.,.,?,-,.,.
Cc1cccc(N=Nc2cn[nH]c2-c2ccco2)c1,-,-,?,-,-,?
CC(C)c1ccc(CCNC(=O)Cc2cccc3cccnc23)cc1,.,.,-,-,.,.
CCc1ccccc1N(C)S(=O)(=O)c1ccc2[nH]cc(C(=O)O)c(=O)c2c1,-,-,-,-42,-,-
CCc1noc(C)c1C(=O)Oc1ccc(N(C)S(=O)(=O)c2ccc(C)cc2)cc1,?,-,.,-,-,-
Cc1nnsc1S(=O)c1ccc(Cl)cc1 (stereo not drawn),-,-,-,-,-,?
O=S(=O)(c1ccc(Cl)c(NC(=S)N/N=C/c2ccc(O)cc2)c1)N1CCOCC1,16µM,-,?,-,-,-
CN(Cc1ccccc1)S(=O)(=O)c1ccc(NC(=S)NC(=O)C2CCCCC2)cc1,?,-,18µM,-,-,-
Cc1nn2c3ccccc3nc2c2ccccc12,-,-,-,-,-,7.94µM
Cc1cc(N2CCN(S(=O)(=O)c3ccc(Cl)c(Cl)c3)CC2)c2ccccc2n1,23.1µM,-,-,-,-,-
CCSc1nnc(NC(=O)C(C)(C(F)(F)F)C(F)(F)F)s1,16.4µM,?,-,-,-,-
Cc1ccc(NC(=O)c2ccc(Cl)c(S(=O)(=O)N3CCCCC3)c2)nc1,20.6µM,-,-,-,-,-
Cc1cc(C)cc(NC(=S)NCC(C)(C)N2CCOCC2)c1,.,.,-,-,.,.
Cc1ccc(S(=O)(=O)N2CCOCC2)cc1NC(=O)CNCc1cccnc1,?,?,-,-40,-,-
O=S(=O)(Nc1cccc2ccccc12)c1ccccc1,-,-,-,-,-,-
Cc1cccc(-c2nc(CSCC(=O)N3CCN(c4ccccc4)CC3)c(C)o2)c1,23.1µM,-,-,-,-,-
Cc1cc(Nc2cccc(Cl)c2)nc2ccc(NC(=O)CCC3CCCC3)cc12,.,.,?,-,.,.
O=C(Nc1ccc(Cl)cc1)c1sccc1-n1cccc1,?,-,-,-,-,11µM
O=C(NCc1cccnc1)C1CCC(c2ccc(Cl)cc2)CC1 (stereo not drawn),23µM,-,-,-,-,-
CCN(C(=S)Nc1ccc(Oc2ccccc2)cc1)c1ccccc1,-,-,50µM,-,-,-
COc1ccc(C(=O)Nc2ccc([C@H]3OCC(=O)N(C(C)C)[C@@H]3CO)cc2)cc1,.,.,-,.,.,.
Cc1ccc(NC(=O)N2CCC(CCNC(=O)Cc3cccc(F)c3)CC2)cc1F,.,.,-,.,.,.
COc1ncccc1Nc1cnc2ccc(N(C)Cc3ccc(F)cc3)nn12,.,.,-,.,.,.
SMILES,Nrf2 inh,A549 viability,ALOX12 inh,LDHA inh,mIDH1 inhibitor,Nrf2 ARE act
CCCn1nc(C(=O)NCc2cccc(Cl)c2)c2ccccc2c1=O,.,.,?,-,.,.
Cc1ncc(CO)c(/C=N/NC(=S)Nc2cccc(Cl)c2)c1O,-,-,.,-,?,-
COc1ccc(CNC(=O)Nc2cccc(-c3ccc(N4CCCCC4)nn3)c2)cc1,.,.,-,.,.,.
COC(=O)CO[C@@H]1CO[C@H]2[C@@H]1OC[C@@H]2NC(=S)Nc1cc(C)cc(C)c1,.,.,71µM,.,.,.
COc1ccccc1CC(=O)Nc1nc(C)c(C(C)=O)s1,.,.,-,-,.,.
COCC1CN(C)CC12CCN(S(=O)(=O)c1cccc(OC)c1)CC2 (stereo not drawn),.,.,-,.,.,.
c1ccc(C[n+]2cccc(-c3ccccc3)c2)cc1,18.4µM,-,-,-,-,-
CCCCC1C(=O)N(c2ccccc2)N(c2ccc(O)cc2)C1=O (stereo not drawn),26µM,?,?,-,-,?
Cc1cccc(NC(=O)c2ccc(S(=O)(=O)N3CCC(C)CC3)cc2)n1,15µM,-,-,-,-,-
CCCNC(=O)c1cc(S(=O)(=O)N2CCc3ccccc32)cn1C,11.6µM,-,-,-,-,-
CCOc1ccc(S(=O)(=O)NCCc2cn3ccccc3n2)cc1,?,-,-,-,-,-
Fc1ccc2[nH]c3c(NCc4ccccc4)ncnc3c2c1,18µM,-,?,-,-,-
COc1ccccc1C(=O)NCCC(=O)Nc1ccc(S(=O)(=O)N2CCC(C)CC2)cc1,11.6µM,-,-,-,-,-
Nc1nsc2ccccc12,?,-,-,-,-,11µM
Cc1cccc(C)c1N/C=C/c1onc(C)c1[N+](=O)[O-],-,-,-,-,-,-
CC(C(=O)N(C)Cc1ccccc1)N1CCN(C/C=C/c2ccccc2)CC1 (stereo not drawn),-,-,-,-31,-,-
S=C(NCCSCc1c(Cl)cccc1Cl)Nc1ccccc1,?,-,35.5µM,-,-,-
CC(=O)Nc1ccc(NC(=O)C(C)OC(=O)C2CCC2)cc1 (stereo not drawn),-,-,-,-,-,-
COC(=O)c1cn(CC(=O)Nc2ccc(C)c(C)c2)c2ccccc12,.,.,-,-,.,.
CCN(CC(=O)Nc1ccc(NC(C)=O)cc1)CC(=O)Nc1ccc(Cl)c(Cl)c1,-,-,-,-45,-,-
CC(=O)C(C)n1c(CN(C)Cc2ccccc2)nc2c1c(=O)n(C)c(=O)n2C (stereo not drawn),?,-,-,-,-,-
CCN(CC(=O)Nc1c(F)cccc1F)C(=O)CCc1nc2sc3c(c2c(=O)[nH]1)CCCC3,-,-,14µM,-,-,-
O=C(NCC1OCCc2ccccc21)c1cccc(Br)c1 (stereo not drawn),.,.,-,-42.0,.,.
Cc1cc2occ(CC(=O)Nc3ccc(Cl)cc3F)c2cc1C,.,.,?,-,.,.
CC1CCCCC1NC(=O)COC(=O)c1c2c(nc3ccccc13)/C(=C/c1ccco1)CC2 (stereo not drawn),-,-,?,-,-,?
SMILES,Nrf2 inh,A549 viability,ALOX12 inh,LDHA inh,mIDH1 inhibitor,Nrf2 ARE act
CC1CCN(CCCCNC(=O)CCc2ncc(-c3ccc(F)cc3)o2)CC1,.,.,-,-,.,.
COc1ccc(Br)cc1C[N+]1(C)CCCCC1,.,.,16µM,-,.,.
O=C(NC(=S)Nc1cccnc1)c1cccc(Cl)c1,.,.,-,-,-,-
FC(F)(F)c1cc(-c2ccccc2)nc(N2CCCCC2)n1,.,-,-,-,-,-
CC(=O)NCCNC(=O)c1ccc2ccccc2n1,.,.,-,-31.3,.,.
CC1CCCCN1S(=O)(=O)c1ccc(C(=O)Nc2nnc(C3CC3)o2)cc1 (stereo not drawn),13µM,-,-,-,-,-
